Only a selection was taken, and hits are over-represented in it overall.
Pf Dd2 growth: Plasmodium falciparum Dd2 growth inhibition. Potency, µM (series often up to 28.9 µM), for inactives: at the highest dose activity, negative = inhibition, most hits filed as inhibitors. AID 1347417. 4.3% of 120,000 active. P. falciparum Dd2 growth, SYBR Green, 72 h; active = well fitted inhibition curve with a large enough effect;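 note: plate controls were DMSO vehicle for no effect and reference drug for full effect; nearly all actives have a fitted effect of over 65% in size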
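Infected erythrocytes (Dd2, 0.3% parasitemia, 2.5% hematocrit final) are added to compound in RPMI-1640/Albumax II medium, grown 72 h at 37C in low oxygen, then lysed with saponin/Triton-X containing SYBR Green and read by fluorescence.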
* = called active by the depositor; i = inactive; [ ] = another dose, or the depositor's remark. Potency is the fitted concentration of half-maximal effect.

SMILES | Pf Dd2 growth
O=C1Nc2ccccc2CN(Cc2ccc(Cl)cc2)C12CCNC2 (stereo unspecified) | 10µM*
CSc1nc2c([nH]c3ccccc32)c(=O)n1-c1ccc(C)cc1 | i
CN1CCC(OC2CCN(C(=O)c3cccc(Br)c3)CC2)CC1 | i
COc1cc(NC(=O)Cn2ccn3nc(-c4ccc(F)cc4)c(CO)c3c2=O)cc(OC)c1 | -21%
COc1ccc(N2CCN(S(=O)(=O)c3ccc(-c4ccno4)cc3OC)CC2)cc1 | 54%
COc1ccc(/C=C/C(=O)Nc2cccc(F)c2)cc1 | i
CCc1ccc(C(=O)N2CCC(Oc3ccc(C(N)=O)cn3)CC2)cc1 | 6%
CCn1cc(CN2CCC(N3C(=O)C4(CCCCC4)C3c3ccncc3)CC2)cn1 (stereo unspecified) | -4%
O=C1CCN(S(=O)(=O)c2ccccc2)CCCN(C(=O)CN2CCOCC2)CCN1 | 5%
Cc1nn(-c2ccc(C(C)(C)C)cc2)c(C)c1[C@@H]1C=C[C@@H](NC(=O)CC2(CC(=O)O)CCCC2)C1 | 4%
CCC(Sc1nc2ccccc2c2nc(CCc3c(C)n[nH]c3C)nn12)C(=O)Nc1ccc(F)cc1 (stereo unspecified) | 7.9µM*
CC(C)c1ccc(CC(=O)N2CCCc3ncc(C(=O)Nc4ccn(C)n4)cc32)cc1 | -12%[44.1 µM]
CC(C)OCCCNc1ncnc2sc3c(c12)CCCC3 | i
CCn1cc(S(=O)(=O)c2cc(C)cc(C)c2)c(=O)c2cc(F)c(N3CCCC3)cc21 | i
Cc1nn(CC(=O)N2CCN(c3ccccc3F)CC2)c(=O)c2nc(C(C)C)sc12 | -21%
O=c1[nH]c(C2CCN(Cc3ccc(C(F)(F)F)cc3)CC2)nn1Cc1ccccc1 | i
CCOC(=O)c1ccc(N2C(=O)c3n[nH]c(-c4cccs4)c3C2c2ccc(Cl)cc2Cl)cc1 (stereo unspecified) | -4%
COc1ccc(CCC(=O)NCC(=O)N2CCCCCNC(=O)CC2c2ccccc2)cc1 (stereo unspecified) | i
O=C(C1CCOCC1)N1CC(CO)C2(CCNCC2)C1 (stereo unspecified) | 17%
COc1ccc(C(=O)N2CCN(C3CCN(C)C3=O)CC2)cc1 (stereo unspecified) | 21%
COc1cccc(Cn2c(C)c(CNC3CCCCC3)c(C(=O)O)c2C)c1 | 13%
Cc1cc(C)c(Cn2c3ccccc3c3cnn(CC(=O)N4CCCCCC4)c(=O)c32)c(C)c1 | 7.1µM*
O=C(c1ccc(Cl)cc1)N1CC2(CCN(C3CCCCC3)C2)Cc2ccccc21 (stereo unspecified) | 10µM*
CCOC(=O)Cn1c(-c2cccs2)cc2cc(Cl)ccc21 | -12%
COc1cccc(CNC(=O)c2ccc(Cn3c(SCc4ccccc4)nc4cccnc43)cc2)c1 | 10µM*
SMILES | Pf Dd2 growth
CCOCc1nc(C2CCCN(C(=O)C3(c4ccc(OC)cc4)CC3)C2)no1 (stereo unspecified) | 6%
O=C(Nc1ccc(Cl)cc1)c1cc(S(=O)(=O)N2CCc3ccccc32)ccc1F | 1%
N#Cc1cccc(CN2C[C@@H](CO)[C@H](NC(=O)c3ccccc3)C2)c1 | -17%
COCC1CN(C(C)=O)CC12CCN(S(=O)(=O)c1cnc[nH]1)CC2 (stereo unspecified) | -9%
CCCn1ccc2oc(C)c(C(=O)NCc3ccccc3)c2c1=O | -9%
CN(C)S(=O)(=O)N1CCCN(Cc2ccncc2)C(c2ccccc2)CC(=O)NCC1 (stereo unspecified) | 10µM*
COc1ccc2c(CNCc3ccc(C)o3)c(C(=O)O)n(Cc3ccccc3)c2c1 | -16%
CC(=O)Nc1ccc(NC(=O)C2CCN(c3cnccn3)CC2)cc1 | i
CC(C)(C)c1ccc(C(=O)N2CCCC(c3nc4c(nnn4Cc4cccc(F)c4)c(=O)[nH]3)C2)cc1 (stereo unspecified) | 1.6µM*
Cc1ccc(N2CCC(N[C@@H]3CC[C@@H](N)C3)CC2)cc1Cl | 13µM*
COC(=O)CNC(=O)c1nc(C(C)(C)C)c2ccccn12 | 6%[44.1 µM]
Cc1cn2nc(-c3nc(C4CCCN(C(=O)Cc5cccc(F)c5)C4)no3)cc2c(=O)[nH]1 (stereo unspecified) | 4µM*
O=C(O)Cn1c(-c2cccs2)cc2cc(Cl)ccc21 | -15%
Cc1c(C(=O)OCC2CCCCC2)[nH]c2c1C(=O)CC(c1ccc(Cl)cc1)C2 (stereo unspecified) | 3%
Cc1noc(C)c1C(=O)N1CCC2(CC1)CN(C(=O)N(C)C)Cc1ccccc1O2 | -20%
O=C(O)Cc1cccn1-c1cccc(Cl)c1 | i
Cc1cc(C(F)(F)F)nn1CC(=O)NCC12CCC=C1N(C)C(=O)CC2 (stereo unspecified) | -3%
CC(=O)N1CC2(CCN(C3COC3)C2)Cc2ccccc21 (stereo unspecified) | -9%[44.1 µM]
